Out of some 63,000 compounds screened, about 1,100 (1.7%) were called active. The entries come from a sample that favours actives as a whole. Potency and affinity values are given separately. A number with no mark means an inactive call.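 Rule for the calls: active = compounds whose percent cytotoxicity in the single-dose primary screen, scaled between solvent and toxic-drug controls, exceeds 50; inactive = the rest.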

We go through 62 compounds from PubChem BioAssay AID431 (Sanford-Burnham Center for Chemical Genomics, 2006).

A short description of the test: cytotoxicity in KRAS-transformed pancreatic duct cells, primary screen, cell-based, fluorescence, HTS (AID 431).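 Note: 0% = DMSO solvent wells and 100% = doxorubicin-treated wells.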 The following applies: HPDE-C7K KRASV12 cells, Alamar Blue viability, 48 h; at 10 µM; hits give high values. On the technique in general: Resazurin is reduced to fluorescent resorufin, in cell work by metabolically active cells.
Turning to `Cn1c(SCc2cc(=O)n3cc(Br)ccc3n2)nnc1C1COc2ccccc2O1` (configuration not stated), the cytotoxicity is -2.9%.

`CC(=O)N1CCc2cc(C(=O)CN3CCN(c4cccc(Cl)c4)CC3)ccc21`: the cytotoxicity is -4%. As for `COc1ccc(C(=O)CSc2nnc(-c3ccccn3)n2Cc2ccco2)cc1`, the cytotoxicity was 5%.

Regarding `Cc1ccc2nc(NC3=NCN(Cc4ccc5c(c4)OCO5)CN3)nc(C)c2c1`, the cytotoxicity was 12.9%. In the case of `CCc1nc2oc3cc(OC)ccc3c(=O)c2c(=O)n1Cc1ccco1`, the cytotoxicity was -11.3%. `Cc1ccc2[nH]c3c(N4CCCCCC4)ncnc3c2c1`: the cytotoxicity is 30.4%. Then `C=CCn1sc(N)c(C(=O)OCC)c1=S`, with 9%; and `COc1cccc(-c2nc(NCC3CCCO3)c3ccccc3n2)c1O` (configuration not stated), with 55.1% (active); and `CCOC(=O)N1CCC(NC(=O)c2cc(C(=O)Nc3cccc(OC)c3)ccc2CO)CC1`, with 1.1%. `CCN(CC)S(=O)(=O)c1ccc(-c2nnc(SCC(=O)Nc3nc(C)cs3)o2)cc1`: the cytotoxicity is 20.5%. `O=C(CC1Nc2ccccc2NC1=O)Nc1ccccc1` (configuration not stated): the cytotoxicity is -3.2%.

Turning to `COc1ccc(C(C(O)C(=O)c2c[nH]c3ccccc23)N2CCN(c3ccc(OC)cc3)CC2)cc1` (configuration not stated), the cytotoxicity was 50.4% (active). As to `O=S1(=O)CCC(NCC2CCCO2)C1` (configuration not stated), the cytotoxicity is 6.3%. On to `CCCCNC(=O)c1c(N)n(/N=C/c2ccccn2)c2nc3ccccc3nc12`, for which the cytotoxicity is 38.1%. As to `Cc1ccccc1OCC(O)Cn1c(SC(C)C)nc2c1c(=O)[nH]c(=O)n2C` (configuration not stated), the cytotoxicity is -16.9%. For `Cc1nn2c(N3CCN(C(=O)c4ccco4)CC3)cc(C(C)(C)C)nc2c1-c1ccccc1`, the cytotoxicity was 70.2% (active). Consider `Cc1nnc(Sc2nc(Sc3nnc(C)s3)nc(N3CCN(C)CC3)n2)s1`, for which the cytotoxicity is 102% (active). As to `C=CCn1c(NC(=O)c2ccccc2)c(C#N)c2nc3ccccc3nc21`, the cytotoxicity is 65.2% (active). Then `Cc1nc2c3c(-c4ccccc4)c(-c4ccccc4)oc3ncn2n1`, with 1%; and `c1nc(NCCN2CCOCC2)c2sc3nc(N4CCOCC4)c4c(c3c2n1)CCC4`, with 18.4%; and `COc1ccc(C(=O)NCC(=O)n2nc(C)cc2C)cc1OC`, with 13.4%. Turning to `COc1ccccc1NC(=O)C1=C(C)NC(SCC(=O)c2ccccc2)=C(C#N)C1c1ccco1` (configuration not stated), the cytotoxicity was 27.2%. `O=C1NCCCC2c3c(cc(Br)c(O)c3Br)OC12N1CCOCC1` (configuration not stated): the cytotoxicity is -3.5%.

Turning to `CC(C)c1ccc(NC(=O)c2cnn(-c3ccccc3)c2NC(=O)c2ccco2)cc1`, the cytotoxicity was 0.3%. The figure for `Cc1ccc(-n2nnnc2SCC(=O)Nc2c(C)n(C)n(-c3ccccc3)c2=O)cc1` is -3.4%.

In the case of `CC(C)(C)c1ccc(-c2nc(C#N)c(NCc3ccncc3)o2)cc1`, the cytotoxicity was 60.5% (active). As for `FC(F)(F)c1cccc(-c2ccc(-c3csnn3)o2)c1`, the cytotoxicity was -13.4%. As for `CCOC(=O)Nc1cc(=O)c2ccccc2o1`, the cytotoxicity was 38.2%. Consider `O=c1c2ccccc2nnn1CSc1nc2cc(Cl)ccc2c(=O)n1Cc1ccco1`, for which the cytotoxicity was 6.2%. With `COc1ccc(OC)c(NS(=O)(=O)c2ccc(N3CCCC3=O)cc2)c1`, the cytotoxicity is 79.5% (active). The figure for `CSc1ccc(C2C(C#N)=C(N)Oc3c2ccc(=O)c2c(C)oc(C)c32)cc1` (configuration not stated) is -2.3%; for `CCCc1cc(C(=O)Cc2ccc(C(=O)OCC)o2)c(O)cc1O` it is 24.5%.

As for `CN(C)S(=O)(=O)c1ccc(-c2ccccc2)cc1`, the cytotoxicity was -6.1%. Then `Cc1ccc(-c2cc(C(=O)N3CCN(c4ncccn4)CC3)c3ccccc3n2)cc1`, with 58.8% (active). For the compound `CCOc1ccc2c(c1)N(C(=O)CN1C(=O)CCC1=O)C(C)(C)C=C2C`, the cytotoxicity is -12.2%. On to `CCOC(=O)c1[nH]c2ccc(OCC)cc2c1NC(=O)CN1CCN(c2ccccc2)CC1`, for which the cytotoxicity was 7.4%.

With `CCSC1=C(C#N)C2(CCCC2)C(C#N)=C(N)N1`, the cytotoxicity is 18.9%. `O/N=C(/Cc1ccccn1)c1ccccc1`: the cytotoxicity was -1.3%. Take `CC1Cc2nc(SCC(=O)NCc3ccco3)n(-c3ccccc3)c(=O)c2S1` (configuration not stated): the cytotoxicity was 3.1%. For the compound `O=C(COC(=O)c1cccc(S(=O)(=O)N2CCc3ccccc32)c1)NC1CCS(=O)(=O)C1` (configuration not stated), the cytotoxicity is 23.6%. The figure for `CCC1(C)Cc2c(sc3nc4n(c(=O)c23)CCS4)CO1` (configuration not stated) is 20.1%; for `COC(=O)c1[nH]c2ccccc2c1NC(=O)CN1CCN(c2cccc(Cl)c2)CC1` it is 7.8%. As for `CCOc1nc(-c2ccccc2)ccc1-c1noc(-c2ccc(OC)c(OC)c2)n1`, the cytotoxicity was 20.5%.

Consider `CSCSC1=C(C#N)C(c2ccc(Cl)cc2)C(C(C)=O)=C(C)N1` (configuration not stated), for which the cytotoxicity is -8.2%.

`COc1ccc(-n2nnnc2S(=O)(=O)Cc2ccc(C(=O)O)cc2)cc1`: the cytotoxicity is 2.6%. For `CN1C(=O)CSc2ccc(NC(=O)N3CCC(N4CCCCC4)CC3)cc21`, the cytotoxicity is -15.1%.

Turning to `Cc1ccc2c(C)nc(Nc3nc(CSc4nnnn4-c4ccccc4)cc(=O)[nH]3)nc2c1`, the cytotoxicity was 54.8% (active). On to `Cc1cc(C)cc(NC(=O)CSc2nc3c(c(=O)n2C)SC(C)C3)c1` (configuration not stated), for which the cytotoxicity was -5.2%.

Turning to `COc1ccc(-c2nc3cc(NC(=O)c4ccc5c(c4)OCO5)ccc3o2)cc1`, the cytotoxicity was -6.9%. Consider `CCc1ccc2oc(-c3cccc(NC(=O)c4cccnc4)c3)nc2c1`, for which the cytotoxicity was 10.6%. Then `N=c1cc(C2(O)CCCCC2)n2c(nc3ccccc32)s1`, with 59% (active); and `CSc1nc(-c2ccco2)cc(-c2ccccc2)c1C#N`, with 45%; and `Cn1c(CN2CCOCC2)nnc1SCC(=O)Nc1nccs1`, with 1.8%. On to `CCN(CC)S(=O)(=O)c1ccc(OCC(=O)NCc2ccccc2)cc1`, for which the cytotoxicity was 7.9%. Take `COc1cc2c(O)c3c(c(-c4ccc5c(c4)OCO5)c2cc1OC)C(=O)OC3`: the cytotoxicity was 99.9% (active).

Turning to `Cc1cc(NC(=O)c2cc3n(n2)C(C(F)(F)F)CC(c2ccc(Cl)c(Cl)c2)N3)no1` (configuration not stated), the cytotoxicity was 14.7%.

Take `COC(=O)c1cc2ccsc2n1Cc1nc(-c2ccc(OC)cc2)oc1C`: the cytotoxicity was 11.1%. `Fc1ccc2[nH]c3c(N4CCN(Cc5ccc6c(c5)OCO6)CC4)ncnc3c2c1`: the cytotoxicity was 95.1% (active). Take `COC(=O)c1ccccc1NC(=O)CSc1nnnn1C1CCCCC1`: the cytotoxicity was 0.6%. For `CC1CCCN(c2nc3ccccc3nc2C(C#N)S(=O)(=O)c2ccccc2)C1` (configuration not stated), the cytotoxicity was 47.8%. Take `COc1ccc(OC(=O)c2cc3ccccc3o2)cc1`: the cytotoxicity is 12.8%.

On to `CCOC(=O)C1C2C=CC3(CN(Cc4cccs4)C(=O)C13)O2` (configuration not stated), for which the cytotoxicity was 4.9%.
